About 79,000 compounds went through this panel and 15% of them were active in at least one assay; those are over-represented in the sample as a whole. Activity calls are given as the source filed them. No stated cut-off is given here; in the data, active means growth inhibition above about 70%; inactive means the rest.
How the values were obtained:
[1] = NCI Yeast Anticancer Drug Screen. Data for the rad50 strain (AID 155);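 further: 0% = growth of vehicle-only cultures of the same strain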; settings: S. cerevisiae rad50 strain growth inhibition, stronger effect = higher value
Outline: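 Compounds were tested on a yeast strain with an engineered DNA damage repair alteration; the reported value is growth inhibition normalised to vehicle treatment.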

[2] = NCI Yeast Anticancer Drug Screen. Data for the mec2-1 strain (AID 157); settings: S. cerevisiae mec2-1 strain, stronger effect = higher value
Outline: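 Cells of the genetically defined mec2-1 yeast strain are incubated with test compound. Inhibition of growth is calculated against vehicle-treated controls.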

[3] = NCI Yeast Anticancer Drug Screen. Data for the sgs1 mgt1 strain (AID 161);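 further: 0% = growth of cultures given vehicle only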; settings: S. cerevisiae sgs1 mgt1 strain, stronger effect = higher value
Outline: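 Test agents were incubated with a DNA-repair-mutant yeast strain. Growth was then read and compared against vehicle-treated controls.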

[4] = NCI Yeast Anticancer Drug Screen. Data for the cln2 rad14 strain (AID 165);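 further: 0% = growth equal to vehicle treated cultures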; settings: S. cerevisiae cln2 rad14 strain, stronger effect = higher value
Outline: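 The screen exposed genetically defined yeast (cln2 rad14) to test compounds and scored growth inhibition relative to vehicle-treated controls.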

[5] = NCI Yeast Anticancer Drug Screen. Data for the bub3 strain (AID 167); settings: S. cerevisiae bub3 mutant strain, stronger effect = higher value
Outline: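 Growth of a checkpoint-deficient yeast mutant is measured after compound exposure. Values represent inhibition relative to vehicle.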

[6] = NCI Yeast Anticancer Drug Screen. Data for the mlh1 rad18 strain (AID 175); settings: S. cerevisiae mlh1 rad18 strain growth inhibition, stronger effect = higher value
Outline: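 Compound-treated yeast growth, normalised to vehicle controls. Strain bears defined DNA repair mutations.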

[7] = at 5.0 µM (retest, dose inferred, filed as 0.5)
[8] = at 50.0 µM (retest, dose inferred, filed as 5.0)

Measured: growth inhibition

CC(=O)Nc1ccc(/C=C2/NC(=S)N(/C=C3\C(=O)Oc4ccccc4C3=O)C2=O)cc1
inactive: [1]; [7] -10% | [1]; [8] 50% | [2]; [7] -19% | [2]; [8] 60% | [3]; [7] -6% | [3]; [8] 29% | [4]; [7] -15% | [4]; [8] 64% | [5]; [7] -12% | [5]; [8] 36% | [5]; at 50.0 µM 67.2% | [6]; [7] -9% | [6]; [8] 44%
active: [1]; at 50.0 µM 70.7% | [2]; at 50.0 µM 76.5% | [3]; at 50.0 µM 78.7% | [4]; at 50.0 µM 86% | [6]; at 50.0 µM 76.2%

CC1=C(C)CC(C#N)(C#N)C(C#N)(C#N)C1
inactive: [1]; [7] -12% | [2]; [7] 10% | [3]; [7] -13% | [4]; [7] -18% | [4]; at 50.0 µM 38.1% | [5]; [7] 30% | [5]; at 50.0 µM 58.7% | [6]; [7] 6%
active: [1]; [8] 80% | [1]; at 50.0 µM 83.9% | [2]; [8] 92% | [2]; at 50.0 µM 79.6% | [3]; [8] 80% | [3]; at 50.0 µM 82.2% | [4]; [8] 86% | [5]; [8] 97% | [6]; [8] 97% | [6]; at 50.0 µM 75.3%

c1cc2cc(Cc3ccc4[nH]ccc4c3)ccc2[nH]1
inactive: [1]; [7] 21% | [1]; [8] 26% | [1]; at 50.0 µM 12.2% | [2]; [7] 21% | [2]; [8] 36% | [2]; at 50.0 µM 11.4% | [3]; [7] 25% | [3]; [8] 19% | [3]; at 50.0 µM 13% | [4]; [7] 16% | [4]; [8] 10% | [4]; at 50.0 µM -1.1% | [5]; [7] 12% | [5]; [8] 16% | [5]; at 50.0 µM 43.2% | [6]; [7] 32% | [6]; [8] 41%
active: [6]; at 50.0 µM 92.2%

CCC(=O)Oc1c(Br)c(Br)c(Br)c(Br)c1Br
inactive: [1]; [7] 8% | [1]; [8] 56% | [1]; at 50.0 µM 29% | [2]; [7] 17% | [2]; [8] 62% | [2]; at 50.0 µM 6% | [3]; [7] 7% | [3]; [8] 50% | [3]; at 50.0 µM 8.45% | [4]; [7] 21% | [4]; [8] 68% | [4]; at 50.0 µM 25.8% | [5]; [7] 56% | [6]; [7] 35% | [6]; at 50.0 µM 19.5%
active: [5]; [8] 86% | [5]; at 50.0 µM 92% | [6]; [8] 84%

CCCCCCC1CC(=O)C1(Cl)Cl (configuration not stated)
active: [1]; [8] 100% | [1]; at 50.0 µM 89.1% | [2]; [8] 100% | [2]; at 50.0 µM 93.3% | [3]; [8] 100% | [3]; at 50.0 µM 90.1% | [4]; [8] 100% | [4]; at 50.0 µM 92.5% | [5]; [8] 100% | [5]; at 50.0 µM 92% | [6]; [8] 100% | [6]; at 50.0 µM 86.2%
inactive: [1]; [7] -9% | [2]; [7] -16% | [3]; [7] -17% | [4]; [7] -4% | [5]; [7] -32% | [6]; [7] 12%

O=C(CC1C=Cc2ccccc2N1C(=O)c1ccccc1)c1ccccc1 (configuration not stated)
active: [1]; [8] 85% | [1]; at 50.0 µM 83% | [2]; [8] 76% | [2]; at 50.0 µM 76.5% | [3]; [8] 82% | [4]; [8] 77% | [4]; at 50.0 µM 73% | [5]; [8] 93% | [5]; at 50.0 µM 86% | [6]; [8] 87% | [6]; at 50.0 µM 88.5%
inactive: [1]; [7] 1% | [2]; [7] -4% | [3]; [7] -7% | [3]; at 50.0 µM 37.8% | [4]; [7] -17% | [5]; [7] 21% | [6]; [7] -2%

CCOC(C)(OCC)C(N)c1ccccc1 (configuration not stated)
inactive: [1]; [7] -15% | [1]; [8] -12% | [1]; at 50.0 µM 14.3% | [2]; [7] 10% | [2]; [8] -17% | [2]; at 50.0 µM 19.4% | [3]; [7] 6% | [3]; [8] 9% | [3]; at 50.0 µM -0.2% | [4]; [7] -1% | [4]; [8] 5% | [4]; at 50.0 µM -5.65% | [5]; [7] 6% | [5]; [8] 9% | [5]; at 50.0 µM -6.9% | [6]; [7] 2% | [6]; [8] 9% | [6]; at 50.0 µM 1.05%

N=Nc1c(OC(=O)Nc2cccc(Cl)c2)[nH]c2ccccc12
active: [1]; [8] 99% | [1]; at 50.0 µM 98.7% | [2]; [8] 99% | [2]; at 50.0 µM 98.8% | [3]; [8] 99% | [3]; at 50.0 µM 99% | [4]; [8] 99% | [4]; at 50.0 µM 98.2% | [5]; [8] 99% | [5]; at 50.0 µM 98.4% | [6]; [8] 99% | [6]; at 50.0 µM 99.1%
inactive: [1]; [7] 36% | [2]; [7] 14% | [3]; [7] 28% | [4]; [7] 15% | [5]; [7] 1% | [6]; [7] 33%

Cc1ccc(C2SCC(=O)N2c2ccc(-n3c(-c4ccccc4)nc4ccccc4c3=O)cc2)cc1 (configuration not stated)
active: [1]; [8] 90% | [1]; at 50.0 µM 75.3% | [3]; [8] 81% | [3]; at 50.0 µM 77.2% | [4]; [8] 87% | [4]; at 50.0 µM 83.2% | [5]; [8] 74% | [5]; at 50.0 µM 72.7% | [6]; [8] 88% | [6]; at 50.0 µM 79.8%
inactive: [1]; [7] -16% | [2]; [7] -8% | [2]; [8] 55% | [2]; at 50.0 µM 67.5% | [3]; [7] -10% | [4]; [7] -16% | [5]; [7] -24% | [6]; [7] -8%
